The supplement of paper PMC7366291
Counter-ions that a name gives are not always drawn. ± gives the standard deviation of the averaged measurements.

system: Danio rerio Tg(wt1b:EGFP) embryo, pronephros; test: fraction of imaged embryos annotated as normal kidney; higher = less nephrotoxic; extreme values may be limits of the assay; conditions: 25 µM; exposure: 24-48 hpf
How it was run: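 Tricaine-anaesthetised Tg(wt1b:EGFP) zebrafish larvae were oriented dorsally in agarose-filled 96-well plates, and their pronephroi were recorded by widefield fluorescence at 470 nm in 10 z-slices. Before this, the dechorionated embryos had been exposed in 12-well plates to 25 μM compound in 0.5% DMSO and 5 mM HEPES-buffered E3 with 0.003% PTU, from 24 to 48 hpf at 28.5°C. Maximum projections were annotated manually for each embryo, and the read-out is the fraction per treatment classed as normal kidney.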

Compound	fraction of imaged embryos annotated as normal kidney
Cc1ccccc1N1C(=O)c2cc(S(N)(=O)=O)c(Cl)cc2NC1C (centres undefined) [Metolazone]	0.917
NC(=O)c1cnccn1 [Pyrazinamide]	0.667
OCc1cc(C(O)CNCCCCCCOCCCCc2ccccc2)ccc1O (centres undefined) [Salmeterol]	0
CN(C)c1ccc(O)c2c1C[C@H]1C[C@H]3[C@H](N(C)C)C(O)=C(C(N)=O)C(=O)[C@@]3(O)C(O)=C1C2=O [Minocycline hydrochloride]	0.8
Nc1nc2c(ncn2COCCO)c(=O)[nH]1 [Acyclovir]	0.583
CCCCNc1ccc(C(=O)OCCN(C)C)cc1	0.833
CCCN(CCC)S(=O)(=O)c1ccc(C(=O)O)cc1 [Probenecid]	0.833
CC(CNC1CCCCC1)OC(=O)c1ccccc1 (centres undefined) [Hexylcaine hydrochloride]	0.857
O=C(CCCN1CCN(c2ccccn2)CC1)c1ccc(F)cc1 [Azaperone]	0.833

system: Danio rerio Tg(wt1b:EGFP) embryo, pronephros; test: pronephric angle neck segment to proximal convoluted tubule (mean of left and right), fold change vs DMSO control; higher = larger pronephric angle; conditions: 25 µM; exposure: 24-48 hpf
How it was run: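 Dechorionated Tg(wt1b:EGFP) zebrafish embryos were kept from 24 to 48 hpf at 28.5°C in HEPES-buffered E3 containing 0.003% PTU, 0.5% DMSO and 25 μM compound. The pronephroi were then imaged from the dorsal side in agarose-filled 96-well plates at 470 nm with 10 z-slices, and 16 reference points were placed by hand on maximum projections in Fiji so that a macro could calculate distances and angles. Values lying more than 2 SD from the mean of a feature were discarded. Every feature is given as a fold change against the mean of DMSO-treated embryos from the same day.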

Compound	pronephric angle neck segment
OCCOCCN1CCN(C(c2ccccc2)c2ccc(Cl)cc2)CC1 (centres undefined) [Hydroxyzine dihydrochloride]	0.964 ± 0.048
O=C(O)CCC(=O)c1ccc(-c2ccccc2)cc1 [Fenbufen]	1.32 ± 0.18
CC(=O)OCC(=O)[C@@]1(OC(C)=O)[C@@H](C)C[C@H]2[C@@H]3C[C@H](F)C4=CC(=O)C=C[C@]4(C)[C@@]3(F)[C@@H](O)C[C@@]21C [Diflorasone Diacetate]	0.973 ± 0.059
CN(Cc1cnc2nc(N)nc(N)c2n1)c1ccc(C(=O)N[C@@H](CCC(=O)O)C(=O)O)cc1 [Methotrexate]	0.978 ± 0.014
CCCCNC(=O)NS(=O)(=O)c1ccc(C)cc1 [Tolbutamide]	1.04 ± 0.023
CC(=O)O[C@]1(C(C)=O)CC[C@H]2[C@@H]3C=C(Cl)C4=CC(=O)CC[C@]4(C)[C@H]3CC[C@@]21C [Chlormadinone acetate]	1.17 ± 0.093
CC(C)C(=O)Nc1ccc([N+](=O)[O-])c(C(F)(F)F)c1 [Flutamide]	1.05 ± 0.031
Cn1c(=O)c2c(ncn2CC(=O)O)n(C)c1=O [Acefylline]	1.02 ± 0.035
CN(C)CCC[C@@]1(c2ccc(F)cc2)OCc2cc(C#N)ccc21 [Escitalopram oxalate]	0.941 ± 0.024
Cc1cccc(C)c1NC(=O)C1CCCCN1C (centres undefined) [Mepivacaine hydrochloride]	0.991 ± 0.054
Cc1cc(NS(=O)(=O)c2ccc(N)cc2)no1 [Sulfamethoxazole]	0.9977 ± 0.0021
CO[C@@]1(NC(=O)CSCC#N)C(=O)N2C(C(=O)O)=C(CSc3nnnn3C)CS[C@@H]21 [Cefmetazole sodium salt]	0.944 ± 0.042
CC1(C)O[C@@H]2[C@@H](CO[C@@]3(COS(N)(=O)=O)OC(C)(C)O[C@@H]23)O1 [Topiramate]	1 ± 0.025
Cc1cccc(N(C)C(=S)Oc2ccc3ccccc3c2)c1 [Tolnaftate]	1.05 ± 0.065
CCCCC(=O)N(Cc1ccc(-c2ccccc2-c2nnn[nH]2)cc1)[C@H](C(=O)O)C(C)C [Valsartan]	0.991 ± 0.021
Cc1cc(-c2ccccc2)nnc1NCCN1CCOCC1 [Minaprine dihydrochloride]	0.9963 ± 0.0098
Nc1nc(=O)[nH]cc1F [Flucytosine]	1.003 ± 0.0094
CN1CCOC(c2ccccc2)c2ccccc2C1 (centres undefined) [Nefopam hydrochloride]	1.02 ± 0.012
Nc1ccn([C@@H]2O[C@H](CO)[C@@H](O)C2(F)F)c(=O)n1 [Gemcitabine]	1.03 ± 0.039
Clc1ccc(CCC(Cn2ccnc2)Sc2c(Cl)cccc2Cl)cc1 (centres undefined) [Butoconazole nitrate]	1.25 ± 0.056

Compound	pronephric angle neck segment
COc1ccc(CN2CCN(C(c3ccc(F)cc3)c3ccc(F)cc3)CC2)c(OC)c1OC [Lomerizine hydrochloride]	0.99 ± 0.019
CCCCOc1ccc(OCCCN2CCOCC2)cc1 [Pramoxine hydrochloride]	0.993 ± 0.033
C[C@H](N)[C@H](O)c1cccc(O)c1 [Metaraminol bitartrate]	0.771 ± 0.017
CCN(CC)CCN[C@@H](C(=O)OCCC(C)C)c1ccccc1 [Camylofine chlorhydrate]	0.977 ± 0.015
C[C@]12CC[C@@H]3c4ccc(O)cc4CC[C@H]3[C@@H]1CCC2=O [Estrone]	1.05 ± 0.019
CC(C)Cn1cnc2c(N)nc3ccccc3c21 [Imiquimod]	0.978 ± 0.037
NCCc1c[nH]cn1 [Histamine dihydrochloride]	1.03 ± 0.03
CN(Cc1cc(Br)cc(Br)c1N)C1CCCCC1 [Bromhexine hydrochloride]	1 ± 0.026
c1ccc(CN(CC2=NCCN2)c2ccccc2)cc1 [Antazoline hydrochloride]	0.9446 ± 0.00065
N#Cc1ccc(C(c2ccc(C#N)cc2)n2cncn2)cc1 [Letrozole]	0.938 ± 0.014
C=CC[N@@+]12CC[C@@]34c5ccccc5N5/C=C6/[C@H]7C[C@H]8[C@@]9(CC[N@@+]8(CC=C)C/C7=C/CO)c7ccccc7N(/C=C(/[C@@H](C[C@@H]31)/C(=C\CO)C2)[C@H]54)[C@@H]69 [Alcuronium chloride]	0.958 ± 0.03
Cc1ccccc1N1C(=O)c2cc(S(N)(=O)=O)c(Cl)cc2NC1C (centres undefined) [Metolazone]	1.03 ± 0.016
NC(=O)c1cnccn1 [Pyrazinamide]	0.9361 ± 0.0033
OCc1cc(C(O)CNCCCCCCOCCCCc2ccccc2)ccc1O (centres undefined) [Salmeterol]	1.65 ± 0.087
CN(C)c1ccc(O)c2c1C[C@H]1C[C@H]3[C@H](N(C)C)C(O)=C(C(N)=O)C(=O)[C@@]3(O)C(O)=C1C2=O [Minocycline hydrochloride]	0.92712 ± 6.2e-05
Nc1nc2c(ncn2COCCO)c(=O)[nH]1 [Acyclovir]	0.888 ± 0.022
CCCCNc1ccc(C(=O)OCCN(C)C)cc1	1.057 ± 0.0014
CCCN(CCC)S(=O)(=O)c1ccc(C(=O)O)cc1 [Probenecid]	0.915 ± 0.028
CC(CNC1CCCCC1)OC(=O)c1ccccc1 (centres undefined) [Hexylcaine hydrochloride]	1.09 ± 0.14
O=C(CCCN1CCN(c2ccccn2)CC1)c1ccc(F)cc1 [Azaperone]	1 ± 0.019
